Records with an inconclusive call do not appear. Activity calls are given as the source filed them. Rule for the calls, unless noted: active = hit-call score of the fitted dose curve at least 0.9, where 1 is the maximum; inactive = score below 0.9.

The nature of assay [1]: CCTE_Mundy_HCI_Cortical_Synap_Neur_Matur_NeuriteSpotCountPerNeuron: CCTE's Synaptogenesis and Neurite Maturation Assay in rat cortical cells for Neurite Spot Count per Neuron Count, Mundy Lab (AID 2284215). An outline of the steps: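 Rat primary cortical cultures given AraC at DIV 5, dosed from DIV 7 to DIV 12 with media change. Fixed, stained for MAP2, synaptophysin and Hoechst; neurite-associated synaptophysin puncta per neuron quantified by high-content imaging versus DMSO.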

A short description of assay [2]: CCTE_Mundy_HCI_Cortical_Synap_Neur_Matur_SynapseCount: CCTE's Synaptogenesis and Neurite Maturation Assay in rat cortical cells for Synapse Count, Mundy Lab (AID 2284218). In short, it runs like this: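 Endpoint: synapses/neuron by HCI (synaptophysin puncta on MAP2-labelled neurites, Hoechst nuclei). Rat primary cortical cells, AraC DIV 5, dosed DIV 7, fixed DIV 12; DMSO negative control.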

Assay [3] is described as follows: CCTE_Mundy_HCI_Cortical_Synap_Neur_Matur_NeuriteCount: CCTE's Synaptogenesis and Neurite Maturation Assay in rat cortical cells for Neurite Count, Mundy Lab (AID 2284222).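 Note: exposure from day 7 to day 12 in vitro with readout at day 12.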 In short, it runs like this: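 Rat cortical neurons, 96-well; AraC DIV 5; chemical + media change DIV 7; end DIV 12. Fix PFA/Hoechst, anti-MAP2 + anti-synaptophysin IF. HCI neurite count vs DMSO baseline.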

Assay [4] in a line: CCTE_Mundy_HCI_Cortical_Synap_Neur_Matur_CellBodySpotCount: CCTE's Synaptogenesis and Neurite Maturation Assay in rat cortical cells for Cell Body Spot Count, Mundy Lab (AID 2284223). An outline of the steps: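 Primary rat cortical cultures, AraC added at DIV 5; dosed DIV 7 through DIV 12 […]. Fixed, stained for MAP2 and synaptophysin with Hoechst; cell body-associated synaptophysin puncta per neuron counted by high-content imaging, loss vs DMSO.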

Assay [5] in a line: CCTE_Mundy_HCI_hNP1_Pro_ResponderAvgInten: CCTE's Proliferation Assay in human neuroprogenitor cells, Mundy Lab (AID 2284224; active = hit-call score of the fitted dose curve at least 0.9, where 1 is the maximum;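 note: human neural progenitor cells hNP1 derived from WA09 embryonic stem cells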). An outline of the steps: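 Human neuroprogenitors (hNP1, WA09 lineage) receive test chemical after 40 to 44 hours of attachment. A four-hour BrdU pulse begins twenty hours later, followed by fixation and high content imaging; signal is referenced to DMSO controls.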

The nature of assay [6]: UKN2_HCS_IMR90_cell_viability: Viability Assessment in the University of Konstanz (UKN) Leist Lab Neural Crest Cell Migration Assay in human induced IMR90 Pluripotent Stem Cells (UKN2) (AID 2284233).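 Note: viability of neural crest cells differentiated from IMR90 iPSC measured by calcein-AM fluorescence imaging; cells exposed to compound for 24 h after a 24 h migration phase.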 An outline of the steps:
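cMINC format, iPSC-derived neural crest (IMR90); 24 h migration (EGF/FGF, N2-S), then 24 h toxicant. Calcein-AM/H-33342 stain 30 min; fluorescence intensity by HCS; DMSO-normalised, bidirectional fitting.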

Assay [7] in a line: CCTE_Mundy_HCI_hNP1_Casp3_7: CCTE's Caspase-Glo 3/7 Assay in human neuroprogenitor cells for Apoptosis, Mundy Lab (AID 2284240). In short, it runs like this: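 Neuroepithelial-lineage stem cells from WA09 embryonic cells were treated with chemicals after 40–44 h of culture. Twenty-four hours later, caspase-3/7 activation was detected luminescently after a 30 min room-temperature reagent step, with DMSO as baseline.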

The nature of assay [8]: CCTE_Mundy_HCI_hNP1_CellTiter: CCTE's Cell Titer-Glo 2 Assay in human neuroprogenitor cells for Viability, Mundy Lab (AID 2284241; active = hit-call score of the fitted dose curve at least 0.9, where 1 is the maximum). In short, it runs like this:
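Measures ATP content in human neural progenitors derived from WA09 embryonic cells. Read-out at 26.5 hours after dosing, with DMSO serving as the negative control and baseline.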
(Cellular ATP, detected with luciferase, serves as a proxy for viable cell number.)

A short description of assay [9]: CCTE_Mundy_HCI_Cortical_Synap_Neur_Matur_NeuronCount: CCTE's Synaptogenesis and Neurite Maturation Assay in rat cortical cells for Neuron Count, Mundy Lab (AID 2284242; active = hit-call score of the fitted dose curve at least 0.9, where 1 is the maximum;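 note: hits reduce neuron count versus DMSO baseline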). An outline of the steps:
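Measured at DIV 12: fluorescently labelled neurons (Hoechst nuclei, MAP2) in rat primary cortical cultures, counted by high-content imaging. AraC suppressed glia from DIV 5; DMSO served as negative control.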

A short description of assay [10]: IUF_NPC2c_oligodendrocyte_migration_120hr: Leibniz Research Institute for Environmental Medicine (IUF) 120-hour Neural Progenitor Cell Migration Assay for Oligodendrocyte Migration (NPC2c) (AID 2284297).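 Note: O4-positive oligodendrocyte migration distance divided by radial glia migration distance.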 An outline of the steps:
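Human fetal neural progenitor spheres (0.3 mm) are plated on poly-D-lysine/laminin in N2 differentiation medium and exposed for 120 h, with half-medium renewal at day 3. Oligodendrocyte (O4+) migration distance comes from ICC imaging, normalised to radial glia migration.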

A short description of assay [11]: IUF_NPC2a_radial_glia_migration_120hr: Leibniz Research Institute for Environmental Medicine (IUF) 120-hour Neural Progenitor Cell Migration Assay for Radial Glia Migration (NPC2a) (AID 2284298). In short, it runs like this: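 Human fetal-cortex neural progenitor spheres (0.3 mm) plated on poly-D-lysine/laminin in N2 differentiation medium, exposed 120 h at 37C with half-medium renewal at day 3. Radial glia migration distance (um) measured from Hoechst-stained nuclei images; DMSO baseline.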

A short description of assay [12]: IUF_NPC2a_radial_glia_migration_72hr: Leibniz Research Institute for Environmental Medicine (IUF) 72-hour Neural Progenitor Cell Migration Assay for Radial Glia Migration (NPC2a) (AID 2284299). An outline of the steps: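 Spheres of human primary neural progenitors migrate on poly-D-lysine/laminin under compound exposure at 37C, 5% CO2. The 72 h radial glia migration distance comes from brightfield images, measured manually.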

Assay [13] can be described thus: IUF_NPC2b_neuronal_migration_120hr: Leibniz Research Institute for Environmental Medicine (IUF) 120-hour Neural Progenitor Cell Migration Assay for Neuron Migration (NPC2b) (AID 2284300). In short, it runs like this: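 0.3 mm hNPC spheres on poly-D-lysine/laminin in N2 differentiation medium exposed 120 h, half-medium refresh day 3; 7 concentrations, DMSO max 0.1%. Neuron (TUBB3) distance from sphere core by ICC imaging, normalised to radial glia migration.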

A short description of assay [14]: IUF_NPC3_neuronal_differentiation_120hr: Leibniz Research Institute for Environmental Medicine (IUF) 120-hour Neuronal Differentiation Assay (NPC3) (AID 2284301). An outline of the steps:
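Neuronal differentiation of primary human neural progenitors measured by high-content imaging: percent TUBB3+ of Hoechst+ nuclei within migrated area at 120 h, seven-point serial dilution plus solvent control, gain or loss relative to DMSO.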

Assay [15] in a line: IUF_NPC4_neurite_length_120hr: Leibniz Research Institute for Environmental Medicine (IUF) 120-hour Neuronal Morphology Assay for Neurite Length (NPC4) (AID 2284302). In short, it runs like this:
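Neurons from differentiating human fetal neural progenitor spheres are scored for average neurite length after five days of compound exposure. Fitting uses DMSO as negative control.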

Assay [16] is described as follows: IUF_NPC5_oligodendrocyte_differentiation_120hr: Leibniz Research Institute for Environmental Medicine (IUF) 120-hour Oligodendrocyte Differentiation Assay (NPC5) (AID 2284304; active = hit-call score of the fitted dose curve at least 0.9, where 1 is the maximum;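 note: primary human fetal neural progenitor spheres plated to migrate and differentiate; share of O4-positive cells among Hoechst nuclei found by CNN image analysis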). In short, it runs like this: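 Human fetal neural progenitor spheres (0.3 mm) plated on poly-D-lysine/laminin in N2 differentiation medium and exposed for 120 h at 7 concentrations, with half-medium renewal at day 3. O4-positive cells identified by CNN, expressed as percent of Hoechst nuclei.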

The nature of assay [17]: IUF_NPC4_neurite_area_120hr: Leibniz Research Institute for Environmental Medicine (IUF) 120-hour Neuronal Morphology Assay for Neurite Area (NPC4) (AID 2284305; active = hit-call score of the fitted dose curve at least 0.9, where 1 is the maximum). In short, it runs like this: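 Endpoint at 120 h: automated imaging of TUBB3/Hoechst-stained differentiating human neural progenitor spheres, neurite area per neuron from skeletonization. DMSO solvent control, not above 0.1%, set the baseline; medium was half-replaced on day 3.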

Assay [18] in a line: IUF_NPC2-5_cytotoxicity_72hr: Cytotoxicity Assessment at 72 hours in the Leibniz Research Institute for Environmental Medicine (IUF) Neural Progenitor Cell Migration and Differentiation Assay for Cytotoxicity (NPC2-5) (AID 2284306; active = hit-call score of the fitted dose curve at least 0.9, where 1 is the maximum;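 note: LDH release into supernatant measured by resorufin fluorescence marking membrane damage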). An outline of the steps:
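Primary human neural progenitor spheres migrate and differentiate on laminin. Compound is present from the start of differentiation, with DMSO kept at or below 0.1%. At 72 h, supernatant LDH is quantified fluorometrically, with values fitted in the positive direction.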

Assay [19] is described as follows: IUF_NPC2-5_cytotoxicity_120hr: Cytotoxicity Assessment at 120 hours in the Leibniz Research Institute for Environmental Medicine (IUF) Neural Progenitor Cell Migration and Differentiation Assay (NPC2-5) (AID 2284307; active = hit-call score of the fitted dose curve at least 0.9, where 1 is the maximum). An outline of the steps:
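Human fetal (GW 16-19) neural progenitor spheres (0.3 mm) plated on poly-D-lysine/laminin in N2 differentiation medium, exposed 120 h with half-medium renewal at day 3; 7 concentrations plus solvent control, DMSO ≤0.1%. LDH release in supernatant read by resorufin fluorescence.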

Assay [20] in a line: IUF_NPC2-5_cell_number_120hr: Cell Number Assessment at 120 hours in the Leibniz Research Institute for Environmental Medicine (IUF) Neural Progenitor Cell Migration and Differentiation Assay (NPC2-5) (AID 2284308).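 Note: count of Hoechst-stained nuclei in migration zone around plated human neural progenitor spheres.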 An outline of the steps: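 Human fetal neural progenitor spheres (0.3 mm) plated on poly-D-lysine/laminin in N2 differentiation medium, exposed five days across 7 concentrations with half-medium refresh at day 3. Hoechst-positive nuclei counted in migration area at 120 h, relative to DMSO.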

Assay [21] in a line: IUF_NPC2-5_viability_120hr: Viability Assessment at 120 hours in the Leibniz Research Institute for Environmental Medicine (IUF) Neural Progenitor Cell Migration and Differentiation Assay (NPC2-5) (AID 2284312). In short, it runs like this:
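Human fetal (GW 16-19) neural progenitor spheres of 0.3 mm were plated on poly-D-lysine/laminin in N2 differentiation medium and exposed from day 0 for 120 h, with half-medium refresh at day 3. Viability was read as alamar blue resazurin-to-resorufin fluorescence against DMSO.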

The nature of assay [22]: IUF_NPC1_cytotoxicity_72hr: Cytotoxicity Assessment at 72 hours in the Leibniz Research Institute for Environmental Medicine (IUF) Neural Progenitor Cell Proliferation Assay (NPC1) (AID 2284332; active = hit-call score of the fitted dose curve at least 0.9, where 1 is the maximum;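 note: rising LDH signal means more cytotoxicity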). In short, it runs like this: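 Readout is fluorescence from LDH-dependent resazurin conversion, sampled from culture medium after compound contact lasting 72 h. Each well holds one 0.25-0.35 mm human progenitor sphere kept at 37C, 5% CO2 with EGF and FGF.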

Assay [23] is described as follows: CCTE_Mundy_HCI_iCellGluta_NOG_NeuronCount: CCTE's Neurite Outgrowth Assay in iCellGluta cells for Neuron Count, Mundy Lab (AID 2284340; active = hit-call score of the fitted dose curve at least 0.9, where 1 is the maximum;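 note: cells fixed about 48 h after compound addition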). In short, it runs like this:
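Neuron count read by automated high-content imaging of Hoechst 33342 and betaIII-tubulin/Alexa Fluor-488 labelling in human iPSC glutamatergic neurons. Activity fitted relative to DMSO.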

Assay [24] can be described thus: CCTE_Mundy_HCI_iCellGluta_NOG_NeuriteCount: CCTE's Neurite Outgrowth Assay in iCellGluta cells for Neurite Count, Mundy Lab (AID 2284342; active = hit-call score of the fitted dose curve at least 0.9, where 1 is the maximum;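 note: chemical exposure about 48 hours starting 2 hours after plating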).

Usually AC50 stands for the concentration giving half of the maximal activity seen. `Cn1nc(C(F)(F)F)c(CS(=O)(=O)C2=NOC(C)(C)C2)c1OC(F)F`: the AC50 in assay [1] was 9.92 µM (active); in assay [9], 31.3 µM (active); in assay [11] it was 33.8 µM (active); in assay [14], 9.95 µM (active); in assay [15] it was 42.3 µM (active); in assay [17], 50.1 µM (active). The outcome in assay [2], in assay [3], in assay [4], in assay [5], in [6] and in assay [7] was inactive. The call in [8], in assay [10], in assay [12], in [13], in assay [16] and in assay [18] was inactive. Besides, the result in [19], in assay [20], in [21], in assay [22], in assay [23] and in [24] was inactive.

The values above are taken from PubChem BioAssay (EPA / NIEHS).
